Most compounds without a hit are left out; they make up all but 19% or so of the library.
TDP1 cell CPT: growth inhibition of DT40 Tdp1-/-;hTDP1 cells with camptothecin (screen for TDP1 inhibitors); chicken DT40 Tdp1-/-;hTDP1 cells + 20 nM CPT, ATP luminescence, 48 h; 420,000 compounds, 12% hits; AID 686979; Potency, µM (titrated, usually from 46.2 µM), without a hit: at the highest dose activity change, negative = growth inhibition, actives largely listed as inhibitors; note: nearly all actives have a fitted effect of over 55% in size
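Cell growth measured by CellTiter-Glo luminescence after a minimum 48 h, 37 C compound exposure with 20 nM CPT in Tdp1-knockout DT40 cells stably expressing hTDP1, seeded 400/well; qHTS titration format.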
KB-V1 MDR tox: KB-V1 MDR subline cytotoxicity; AID 1347076; Potency, µM (highest dose often 46.1 µM), actives largely listed as cytotoxic; KB-V1 MDR cells viability, CellTiter-Glo, 72 h; 400,000 compounds, 3.4% hits; note: nearly all actives have a fitted effect of over 60% in size
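qHTS viability screen in drug-selected KB-V1 MDR cells: 72 h compound treatment at 37 degrees C, ATP luminescence end point.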
TDP1 cell noCPT: qHTS for Inhibitors of human tyrosyl-DNA phosphodiesterase 1 (TDP1): qHTS in cells in absence of CPT; DT40 Tdp1-/- hTDP1 cells, no CPT, ATP luminescence, 48 h; Potency, µM (top dose mostly 46.2 µM), inactives show at the highest dose activity change, negative = growth inhibition, hits mostly inhibitors; 420,000 compounds, 15% hits; AID 686978, 2013; note: nearly all actives have a fitted effect of over 55% in size
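A cellular qHTS used chicken DT40 cells lacking endogenous Tdp1 but carrying stably transfected human TDP1. Compounds were applied without camptothecin, and cell growth kinetics were judged by ATP-dependent luminescence after ≥48 hr.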
HT1080 IDH1KD tx: HT-1080 IDH1 knockdown cell toxicity (counter line); HT-1080 IDH1 knockdown viability, ATP luminescence, 48 h; Potency, µM (top dose mostly 46.1 µM), for inactives: at the highest dose activity, negative = toxicity, usual class: cytotoxic; 360,000 compounds, 2% hits;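 note: 0% = DMSO wells and -100% = cell-free medium wells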
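Assay cells: HT-1080 with IDH1 knockdown, 750 per well, RPMI/5% FBS. Exposure: 48 h at 37 °C following 2 h pre-incubation. Read: CellTiter-Glo luminescence; fitted concentration-response, curve class assigned.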
KB-3-1 tox: kills parental KB-3-1 adenocarcinoma cells. Potency, µM (doses to about 46.1 µM), actives largely listed as cytotoxic. KB-3-1 viability, CellTiter-Glo ATP luminescence, 72 h. 400,000 compounds, 1.4% hits; note: nearly all actives have a fitted effect of over 60% in size
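Cytotoxicity measured as CellTiter-Glo luminescence after 72 h at 37 C. Compound titrations were pinned onto drug-naive KB-3-1 parental adenocarcinoma cells grown in DMEM with 10% FBS, and normalized data fitted to concentration-response curves.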
HT1080NT lethal: kills 2HG-producing HT-1080-NT fibrosarcoma cells. Potency, µM (doses to about 46.1 µM), for the others: at the highest dose activity, negative = less viability, hits mostly cytotoxic. 360,000 compounds, 1.6% hits. HT-1080-NT fibrosarcoma viability, CellTiter-Glo ATP luminescence, 48 h;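 note: NT is the 2HG producing partner of a matched IDH1 knockdown line; 0% = DMSO-treated cells and -100% = media-only wells without cells; nearly all actives have a fitted effect of over 55% in size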
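HT-1080-NT; 750 cells/well; 5% FBS RPMI; 48 h compound, 37 degrees C; CellTiter-Glo luminescence; curve fitting and curve-class assignment.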
* = called active by the depositor; i = inactive; u = inconclusive; x = no result given; [ ] = remark or other dose. Calls come from the whole dose curve; as a rule, active = well fitted curve in the direction sought with a large enough effect; inconclusive = small, poorly fitted or top-dose-only effect, or another doubt; inactive = no such curve, though single readings can be large; an effect the other way counts as inactive or inconclusive. Unless noted, % is set by controls: 0 for no effect and ±100 for the full control effect; potency is the fitted concentration of half-maximal effect.

SMILES	TDP1 cell CPT	KB-V1 MDR tox	TDP1 cell noCPT	HT1080 IDH1KD tx	KB-3-1 tox	HT1080NT lethal
Cc1ccc2nc3n(c2c1)CCCN3	0%	u	-17%	-4%	u	-9%
Cc1nc(N2CCN(S(=O)(=O)c3ccc(Br)cc3)CC2)c2c(C)c(C)sc2n1	21µM*	i	u	-1%	u	-21%
COc1ccc2cc([C@H](C)C(=O)N(C)Cc3ccccc3N3CCCC3)ccc2c1	23µM*	u	26µM*	u	i	u
COc1cccc(C(=O)NN2c3ccccc3CCc3ccccc32)c1	21µM*	i	10µM*	u	i	-24%
Cc1ccccc1N1CCN(Cc2nc(Cc3ccccc3)no2)CC1	u	u	u	9%	i	16%
CCOC(=O)[C@@H]1[C@H]2COc3ccccc3[C@H]2N2C(=O)N(c3ccccc3)C(=O)[C@]12C	-16%	i	-16%	5%	i	8%
Cc1cccc(-n2ncc3c(NC4CCCC4)ncnc32)c1	21µM*	i	-52%	x	i	x
CC(=O)N1CCOc2ccc(S(=O)(=O)NC[C@H]3O[C@@H](n4cnc5c(N)ncnc54)[C@H](O)[C@@H]3O)cc21	-2%	i	-7%	12%	i	15%
COc1cc(CNC(=O)Nc2nnc([C@H]3C[C@H](O)[C@@H](CO)O3)s2)cc(OC)c1OC	-16%	i	-1%	12%	i	15%
Cc1c(CCC(C)C)c(=O)n2c([nH]c3ccccc32)c1C#N	u	u	5.8µM*	u	u	-2%
Cn1cnc([N+](=O)[O-])c1Sc1nc2ccccc2[nH]1	10µM*	i	18µM*	18µM*	i	u
CCS(=O)(=O)NC(C)C(c1cccs1)N1CCN(C)CC1 (stereo not drawn)	-12%	i	-5%	13%	i	5%
Cc1cc(OCC(=O)Nc2ccncc2)ccc1[N+](=O)[O-]	u	u	21µM*	-8%	u	-7%
Cc1cc(C)c(NC(=O)CSc2ccc3nnc(CCNC(=O)c4ccccc4)n3n2)c(C)c1	-7%	i	2%	0%	i	-1%
CCOC(=O)c1ccc(N2C(=O)c3n[nH]c(-c4ccco4)c3C2c2ccccc2OC)cc1 (stereo not drawn)	18µM*	u	6.5µM*	x	i	x
CN(CC(=O)Nc1ccccc1Cl)S(=O)(=O)c1ccc(C(=O)N2CCOCC2)s1	15µM*	i	u	x	i	x
CCn1c(=O)c2cc(C(=O)N(C)c3ccccc3F)sc2c2ccccc21	u	u	15µM*	15%	i	17%
CC(C)c1ccccc1NC(=O)COC(=O)c1cc(=O)[nH]c(=O)[nH]1	-5%	i	-7%	16%	i	16%
COc1ccc(CN2C(=O)C(CC(=O)NCCCN(C)C)CC(C(=O)N(C)C)=C2C)cc1 (stereo not drawn)	16%	i	9%	-6%	i	-11%
NC(=S)N/N=C/c1ccc(-c2ccccc2)o1	u	u	u	6%	i	-4%
O=C(c1ccco1)N1CCN(c2ncnc3c2[nH]c2ccc(Br)cc23)CC1	u	u	23µM*	u	u	u
O=c1c(Cl)c(N2CCN(S(=O)(=O)c3ccc(F)cc3)CC2)cnn1-c1cccc(Cl)c1	u	i	u	13%	i	10%
CC(=O)/C(N=Nc1ccc(SC(F)F)cc1)=C(\C)O	-4%	i	7%	0%	i	1%
Fc1cccc(Cl)c1C1SCc2nc3ccccc3n21 (stereo not drawn)	16µM*	23µM*	15µM*	u	23µM*	u
CS(=O)(=O)N1CCc2cc(C(=O)N3CCCC3)ccc21	u	i	11%	7%	i	1%
SMILES	TDP1 cell CPT	KB-V1 MDR tox	TDP1 cell noCPT	HT1080 IDH1KD tx	KB-3-1 tox	HT1080NT lethal
C=C1CCN([C@H](C(=O)O)C(C)C)S(=O)(=O)c2ccccc21	3%	i	8%	-6%	i	0%
Cc1cc(-c2onc(C)c2C(=O)N/N=C/c2ccccc2)no1	-10%	i	-25%	5%	i	0%
Cc1ccc(NC(=S)NNC(=O)CCn2cc(C)cn2)cc1	-1%	u	-10%	6.3µM*	i	2.8µM*
COc1ccc(C2C(C#N)=C(N)Nc3onc(C(C)(C)C)c32)c(OC)c1 (stereo not drawn)	u	i	18µM*	-13%	u	-11%
CCN1CCN(c2nc3ccccc3n3cnnc23)CC1	-7%	i	-22%	-3%	i	-1%
COc1ccc(C2=NN(C(=O)CSc3ncccn3)C(c3ccc(C)cc3)C2)cc1 (stereo not drawn)	u	23µM*	18µM*	-7%	i	-5%
CCOc1c(CC2C(=O)Nc3ccc(Br)cc32)cccc1OC (stereo not drawn)	u	i	16µM*	x	i	x
Cc1cccc(S(=O)(=O)NNC(=O)c2sc(C)nc2C)c1	-5%	i	-20%	2%	i	3%
Cc1cc(Cl)ccc1NC(=O)CCCn1nc(C)c2c(C)n(-c3ccccc3)nc2c1=O	u	i	u	x	i	x
COc1cc(C2C(C#N)=C(N)N(Nc3ccccc3)C3=C2C(=O)CC(C)(C)C3)ccc1OCc1cccc(F)c1 (stereo not drawn)	u	i	u	u	i	u
CCOC(=O)c1cccc(NC(=O)C(C)n2nc(C)c3c(C)n(-c4ccccc4)nc3c2=O)c1 (stereo not drawn)	u	i	u	x	i	x
COc1cccc(-c2c(-c3cc(OC)cc(OC)c3)n(C)c3ccc(-c4cccc5[nH]ccc45)cc23)c1	u	i	-16%	0%	i	1%
COc1cc2[nH]c(=O)n(CCC(=O)N3CCN(c4cccc(C)c4C)CC3)c(=O)c2cc1OC	23µM*	i	u	16%	i	-4%
O=C(NCC(c1cccs1)N1CCOCC1)c1cn(-c2ccccc2)nc1-c1ccc(Cl)cc1 (stereo not drawn)	u	7.3µM*	u	-29%	u	-16%

Screens from PubChem BioAssay.
